Molecules are shown by their SMILES. Calls of active or inactive are those of the source. The calls were made as follows: active = hit-call score of the fitted dose curve at least 0.9, where 1 is the maximum; inactive = score below 0.9.

Our source for the outcome and AC50 values is PubChem BioAssay (EPA / NIEHS).

Read-out in test [1]: Vascular endothelial growth factor receptor 2 (Homo sapiens) (UniProt P35968)
The test can be described thus: BSK_4H_VEGFRII: BioMAP Diversity Plus: 4H Assay for Vascular endothelial growth factor receptor 2 (VEGFR2) Biomarker Activity (AID 2283031).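 As to AC50: cell-surface VEGFR2 protein level quantified by ELISA.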 Conditions: primary human endothelial cells (HUVEC); actives raise or lower the signal. The essentials: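 HUVEC (human primary), 4H system; 24 h post-dose; VEGFRII by ELISA; bidirectional curve fit vs DMSO baseline; gain or loss of signal scored.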

Read-out in test [2]: Vascular cell adhesion molecule 1 (VCAM1), VCAM1 (gene 7412)
As to the kind of experiment: BSK_4H_VCAM1: BioMAP Diversity Plus: 4H Assay for Vascular cell adhesion molecule 1 (VCAM1) Biomarker Activity (AID 2283033). The following applies: primary human endothelial cells (HUVEC); actives raise or lower the signal. In outline: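 Primary human umbilical vein endothelial cells, 4H stimulation system, treated for 24 h; cell-surface VCAM-1 quantified by ELISA. Bidirectional fitting against DMSO; cytotoxicity tracked by SRB total-protein staining in parallel cultures.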

Read-out in test [3]: Interferon-gamma inducible Protein 10 (IP10), CXCL10 (gene 3627)
The test can be described thus: BSK_BE3C_IP10: BioMAP Diversity Plus: BE3C Assay for Interferon-gamma inducible Protein 10 (IP10) Biomarker Activity (AID 2283034). Conditions: primary human bronchial epithelial cells; actives raise or lower the signal. In outline: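 Primary human bronchial epithelial cells, with IP-10 measured by ELISA 24 hours after chemical dosing. Bidirectional fit against DMSO; cytotoxicity checked by SRB total protein staining in parallel cultures.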

Read-out in test [4]: Monokine induced gamma interferon (MIG), CXCL9 (gene 4283)
The test can be described thus: BSK_BE3C_MIG: BioMAP Diversity Plus: BE3C Assay for Monokine induced gamma interferon (MIG) Biomarker Activity (AID 2283035). The following applies: primary human bronchial epithelial cells; actives raise or lower the signal. In outline:
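MIG level was determined by ELISA after 24 h chemical treatment of primary human bronchial epithelial cells. Values were fitted bidirectionally with DMSO as the negative control and activity baseline.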

Read-out in test [5]: Transforming growth factor beta 1 (TGFb1), TGFB1 (gene 7040)
The test can be described thus: BSK_BE3C_TGFb1: BioMAP Diversity Plus: BE3C Assay for Transforming growth factor beta 1 (TGFb1) Biomarker Activity (AID 2283036). Conditions: primary human bronchial epithelial cells; actives raise or lower the signal. In outline:
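Primary human bronchial epithelial cells dosed with chemical; TGF-b1 measured by ELISA 24 h after dosing. Bidirectional curve fitting against DMSO negative control; SRB total-protein staining in parallel cultures gauged cytotoxicity.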

Read-out in test [6]: Plasminogen activator inhibitor-1 (PAI1), SERPINE1 (gene 5054)
As to the kind of experiment: BSK_BE3C_PAI1: BioMAP Diversity Plus: BE3C Assay for Plasminogen activator inhibitor-1 (PAI1) Biomarker Activity (AID 2283037). The following applies: primary human bronchial epithelial cells; actives raise or lower the signal. In outline:
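Primary human bronchial epithelial cells (BE3C system) exposed 24 h; PAI-1 quantified by ELISA. Parallel sulforhodamine B staining of total protein flags cytotoxicity. Bidirectional fit versus DMSO.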

Read-out in test [7]: urokinase plasminogen activator (uPA), PLAU (gene 5328)
As to the kind of experiment: BSK_BE3C_uPA: BioMAP Diversity Plus: BE3C Assay for urokinase plasminogen activator (uPA) Biomarker Activity (AID 2283038).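 As to outcome: uPA protein level quantified by ELISA in cell cultures; uPA read one day after compound addition.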 The following applies: primary human bronchial epithelial cells; actives raise or lower the signal. The essentials: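 ELISA read-out of uPA in human lung primary bronchial epithelial cultures, 24 h post-dosing. Gain or loss of signal fitted bidirectionally relative to DMSO baseline; cytotoxicity checked in parallel cultures via SRB total protein stain.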

Read-out in test [8]: Interleukin-6 (IL6), IL6 (gene 3569)
The test can be described thus: BSK_CASM3C_IL6: BioMAP Diversity Plus: CASM3C Assay for Interleukin-6 (IL6) Biomarker Activity for (AID 2283040). The following applies: primary human coronary artery smooth muscle cells; actives raise or lower the signal.

Read-out in test [9]: Urokinase-type plasminogen activator receptor (uPAR), PLAUR (gene 5329)
As to the kind of experiment: BSK_BE3C_uPAR: BioMAP Diversity Plus: BE3C Assay for Urokinase-type plasminogen activator receptor (uPAR) Biomarker Activity (AID 2283039).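 As to outcome: uPAR protein level measured by ELISA on the cells; cells exposed to compound for one day before measurement.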 The following applies: primary human bronchial epithelial cells; actives raise or lower the signal. In outline: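 Primary human bronchial epithelial cells dosed for 24 h; uPAR quantified by ELISA with bidirectional fitting against DMSO. Overt cytotoxicity assessed in parallel cultures by SRB total-protein staining (0.1% SRB, 560 nm).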

For the molecule `CCOP(=S)(OCC)OP(=S)(OCC)OCC`, the outcome in [1], in [3], in [4], in test [5], in test [6] and in test [7] was inactive. The result in test [8] was inactive. The concentration at half-maximal activity (AC50) (commonly the midpoint of the concentration-response curve, whichever way the signal moves) in [2] was 33 µM (active).
`O=C(CCl)NCO`: the outcome in test [1], in [2], in test [3], in test [4], in test [5] and in test [6] was inactive. Also, the result in test [7], in test [9] and in test [8] was inactive.
`Oc1c(Cl)cc(Cl)cc1Cl`: the result in test [1], in [2], in test [3], in test [4], in test [5] and in test [6] was inactive. The outcome in test [7], in [9] and in test [8] was inactive.
`CCCCCCCCCCCCN(C)C`: the outcome in [1], in test [2], in [3], in [4], in test [5] and in test [6] was inactive. Also, the outcome in test [7] and in [8] was inactive.
Take `Clc1cccc(Cl)c1Cl`: the result in test [1], in test [2], in test [3], in test [4], in [5] and in test [6] was inactive. The result in [7] and in test [8] was inactive.
Consider `O=[N+]([O-])c1ccc(Nc2ccccc2)cc1`, for which the result in test [1], in test [2], in [3], in test [4], in test [5] and in test [6] was inactive. For the same molecule, the outcome in test [7] and in test [8] was inactive.
Consider `CCOC(=O)CC(=O)CCl`, for which the outcome in [1], in [4] and in [6] was inactive. The concentration at half-maximal activity (AC50) was 20 µM (active) in test [2]; 20 µM (active) in test [3]; 5.96 µM (active) in test [5]; 4.09 µM (active) in test [7]; 28.8 µM (active) in test [8].
In the case of `CCOC(=O)C(SP(=S)(OC)OC)c1ccccc1` (stereo unspecified), the result in test [1], in [4], in [5], in test [6], in [7] and in test [8] was inactive. For the same molecule, the half-maximal activity concentration (AC50) in test [2] was 27.1 µM (active); in test [3] it was 20 µM (active).
On to `OCCCCO`, for which the result in test [2], in test [3], in test [4], in [6], in test [7] and in [8] was inactive.
On to `CCCCN(CCCC)C(=S)[S-].CCCCN(CCCC)C(=S)[S-].[Ni+2]`, for which the result in [2], in test [3], in [4], in test [5], in test [6] and in [7] was inactive. In addition, the result in test [9] and in test [8] was inactive.
On to `O=C(O)COc1cc(Cl)c(Cl)cc1Cl`, for which the outcome in test [1], in test [2], in [3], in test [4], in test [5] and in test [6] was inactive. For the same molecule, the result in test [7] and in test [8] was inactive.
With `Oc1cccc(-c2ccccc2)c1`, the result in test [1], in test [3], in test [4], in [5], in test [6] and in test [7] was inactive. The outcome in [8] was inactive. Also, the AC50 in [2] is 36.9 µM (active).
Regarding `CC(C)N(C(=O)CCl)c1ccccc1`, the outcome in test [1], in test [4], in test [5], in test [6], in test [7] and in [9] was inactive. Besides, the AC50 in [2] was 20 µM (active); in test [3], 33.5 µM (active); in [8], 32.9 µM (active).
With `Oc1cc(Cl)c(Cl)cc1Cl`, the AC50 in test [1] is 31 µM (active); in test [3], 32.2 µM (active); in [7], 26.2 µM (active). Moreover, the result in test [2], in [4], in test [5], in test [9] and in test [8] was inactive.
As for `Cc1c([N+](=O)[O-])c(C)c([N+](=O)[O-])c(C(C)(C)C)c1[N+](=O)[O-]`, the outcome in test [1], in test [2], in [3], in [4], in test [5] and in [6] was inactive. The outcome in test [7] and in [8] was inactive.
As for `[Cl][Sn]([c]1ccccc1)([c]1ccccc1)[c]1ccccc1`, the outcome in [1] and in test [5] was inactive. The AC50 in test [2] was 0.0783 µM (active); in test [3], 0.0935 µM (active); in test [4] it was 0.209 µM (active); in [6] it was 0.992 µM (active); in [7], 0.27 µM (active); in test [9], 0.27 µM (active). Also, in test [8], the AC50 was 0.726 µM (active).
In the case of `Cc1ccccc1OP(=O)(Oc1ccccc1)Oc1ccccc1`, the concentration at half-maximal activity (AC50) is 20 µM (active) in test [1] and 26.1 µM (active) in test [2]. The outcome in test [3], in [4], in test [5], in test [6], in test [7] and in test [8] was inactive.
With `N#Cc1cccnc1`, the result in [1], in test [2], in test [3], in [4], in [5] and in [6] was inactive. Moreover, the result in [7] and in [8] was inactive.
